Screening results: PubChem BioAssay, National Center for Advancing Translational Sciences (NCATS)
ATXN2 expr inh: reduces ATXN2 reporter expression in HEK-293 cells; HEK-293 ATXN2-luciferase reporter, luminescence, 24 h; Potency, µM (series often up to 57 µM), actives largely listed as inhibitors; 0.72% of 360,000 active; note: nearly all actives have a fitted effect of over 55% in size
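qHTS (up to 57 uM final) was run with 24 h compound exposure of reporter cells at 37 °C. Each well was multiplexed: SteadyGlo luminescence measured ATXN2-luciferase expression after a fluorogenic Gly-Phe-AFC viability readout (25 uM final).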
KB-V1 cytotox: kills drug-selected multidrug resistant KB-V1 cells. KB-V1 MDR cells viability, CellTiter-Glo, 72 h. 3.4% of 400,000 active. Potency, µM (top dose mostly 46.1 µM), usual class: cytotoxic; note: nearly all actives have a fitted effect of over 60% in size
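qHTS viability screen in drug-selected KB-V1 MDR cells: 72 h compound treatment at 37 degrees C, ATP luminescence end point.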
HepG2 viability: kills HepG2 cells in TGF-b inhibitor counter-screen | HepG2 CAGA-GFP viability, ATP luminescence, 18 h | Potency, µM (top dose mostly 46.1 µM), actives largely listed as cytotoxic | 0.76% of 410,000 active
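HepG2 CAGA-GFP cells (1000/well, DMEM with 1% FBS) received compound, then TGF-beta at 500 pg/mL final, and were incubated 18 hours at 37 degrees C. Viability was read by CellTiter-Glo luminescence. Media-only wells were set as complete cell-killing and DMSO as no toxicity.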
TGFb SMAD3 inh: inhibitors of TGF-b signaling; Potency, µM (doses to about 46.1 µM), usual class: inhibitors; HepG2 CAGA-GFP TGF-b/SMAD3 reporter, GFP fluorescence, 18 h; TGF-beta stimulated, 500 pg/mL final; 1.2% of 410,000 active; note: nearly all actives have a fitted effect of over 65% in size
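GFP signal (ex488/em500-530) from TGF-beta-stimulated HEPG2 CAGA-GFP cells, 500 pg/mL final, 18 h at 37 degrees C in DMEM plus 1% FBS, normalized to unstimulated and DMSO-stimulated controls.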
KB-3-1 tox: KB-3-1 parental cell cytotoxicity | KB-3-1 viability, CellTiter-Glo ATP luminescence, 72 h | Potency, µM (highest dose often 46.1 µM), hits mostly cytotoxic | 1.4% of 400,000 active; note: nearly all actives have a fitted effect of over 60% in size
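Here the drug-naive KB-3-1 line serves as comparator for MDR sub-line selectivity; cells received compound titrations, 72 h at 37 °C, then CellTiter-Glo readout.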
ATXN viability: cell viability loss in ATXN counter-screen | S2 cells (HEK-293 line with an ATXN2-luciferase reporter) viability, CellTiter-Fluor protease fluorescence, 24 h | Potency, µM (top dose mostly 56.7 µM), hits mostly cytotoxic | 0.49% of 400,000 active; note: nearly all actives have a fitted effect of over 40% in size
Numbers stand for hits; 0 = inactive; ? = inconclusive; - = not tested or not shown; ! = not active in a repeat. The list is not random: actives were taken first. Their share in the collection is about 5.9%. Calls come from the whole dose curve; as a rule, active = well fitted curve in the direction sought with a large enough effect; inconclusive = small, poorly fitted or top-dose-only effect, or another doubt; inactive = no such curve, though single readings can be large; an effect the other way counts as inactive or inconclusive.

SMILES	ATXN2 expr inh	KB-V1 cytotox	HepG2 viability	TGFb SMAD3 inh	KB-3-1 tox	ATXN viability
Cc1cc(Br)c(OCc2ccc(C(=O)N/N=C/c3ccc[nH]3)cc2)c(Br)c1	0	?	0	1.1µM	2.6µM	?
Nc1nc(SCC(=O)Nc2ccccc2Sc2ccccc2)n[nH]1	0	15µM	0	0	0	0
CCOc1ccc(Br)cc1S(=O)(=O)Nc1cccc(S(=O)(=O)N(C)c2ccccc2)c1	0	4.11µM	0	11.2µM	?	0
Cc1ccccc1-n1c(SCC(=O)c2c(N)n(C)c(=O)n(C)c2=O)nc2sc3c(c2c1=O)CCCC3	0	23µM	0	0	?	0
C=CCn1cc(/C=C/c2cc[n+](C)cc2)c2ccccc21	-	0	0	0	4.1µM	-
COC(=O)c1ccc(/C=N/OCC(=O)NC2CCCC(C)C2C)cc1 (centres undefined)	0	0	0	0	0	0
O=[N+]([O-])c1nccn1CCCCCCN1CCOCC1	0	0	0	0	0	0
O=C(CN1CCCCC1)NCC(=O)Nc1ccc(F)c(F)c1F	0	0	0	0	0	0
O=C(c1ccc(F)cc1)N1CCC(C(=O)N(Cc2ccccc2)c2ccccc2)CC1	-	0	0	0	0	0
COc1ccccc1CC1(C)C(=O)Nc2ccc(S(=O)(=O)NC3CCCCC3)cc21 (centres undefined)	0	0	0	0	0	0
CCOC(=O)c1ccc(NC(=O)C2CCCN(S(=O)(=O)c3ccc(F)cc3)C2)cc1 (centres undefined)	32µM	?	0	0	0	?
COC(=O)c1c(OCc2ccccn2)cc(=O)n2c1CCN(C(=O)c1n[nH]c3c1CCCC3)CC2	-	-	-	-	-	0
Cc1ccn2cc(CNC(=O)c3cccc(C(F)(F)F)c3)nc2c1	-	-	0	0	-	-
CCOC(=O)N1CCN(c2ccc(C(C)=O)cc2F)CC1C (centres undefined)	-	0	0	0	0	0
O=[N+]([O-])c1cc(Cl)c(O)c2ncccc12	20µM	0	0	?	7.31µM	?
CCOc1ccc(NC(=O)CN(c2ccc([N+](=O)[O-])cc2)S(=O)(=O)c2ccccc2)cc1	0	7.31µM	0	0	0	0
CC(Oc1ccccc1)C(=O)NNC(=O)c1ccccn1 (centres undefined)	?	4.6µM	0	?	?	?
CCOC(=O)C(=NC(C)(C)C)NNc1cc(Cl)ccc1Cl	0	0	0	0	0	0
CCOc1ccc(/C=N/OCC(=O)Nc2cc(C)on2)cc1	0	0	0	0	0	0
CC1=C(C)/C(=N\OS(=O)(=O)c2ccccc2)C=CC1=O	10µM	16µM	14µM	?	11µM	11µM
Cc1ccc2nc(N3CCC(C(=O)NCc4ccc(F)cc4)CC3)[nH]c2c1	-	0	0	0	0	-
CCCCCCOC(=O)Nc1ccc(S(=O)(=O)Nc2cccc([N+](=O)[O-])c2)cc1	0	21µM	0	?	0	0
O=S(=O)(NCC(c1ccco1)N1CCN(c2ccccc2F)CC1)c1ccc(F)cc1 (centres undefined)	0	0	0	0	0	0
CC(C)CC(NS(=O)(=O)c1ccccc1)C(=O)O (centres undefined)	0	0	0	0	0	0
CCCCN(CC)CCNC(=O)CCn1cnc2onc(-c3ccc(F)cc3)c2c1=O	0	0	0	0	0	0
SMILES	ATXN2 expr inh	KB-V1 cytotox	HepG2 viability	TGFb SMAD3 inh	KB-3-1 tox	ATXN viability
CN(CC(=O)Nc1c(Cl)cccc1Cl)C(=O)c1ccccc1-c1nc2ccccc2s1	0	8.2µM	0	0	0	0
Cc1cc(-c2nn3c(-c4ccccc4)nnc3s2)c2ccccc2n1	0	1µM	0	0	?	0
CC1=[N+](C)c2ccc3ccccc3c2C1(C)C	?	?	0	6.3µM	?	0
CCC[C@H]1C[C@H](C(=O)N[C@@H]([C@@H]2O[C@@H](SC)[C@@H](O)[C@@H](O)[C@@H]2O)[C@H](C)Cl)N(C)C1	0	-	-	-	-	-
COc1ccc(NC(=O)c2sc3nc[nH]c(=O)c3c2C)cc1OC	0	?	0	0	0	0
OC(c1ccccc1)(c1ccccc1)C1CCN(CCCOc2ccc3c(c2)CCCC3)CC1	18µM	21µM	-	-	?	25µM
O=C(c1ccco1)N1CCN(C(=O)c2cc(-c3ccccc3)nc3ccccc23)CC1	0	0	0	0	0	0
CCCCOC(=O)C1=C(C)Nc2ncnn2C1c1ccc(OC)c(OC)c1 (centres undefined)	0	0	0	0	0	0
Cc1cccc(NC(=O)CSc2nnc3scc(-c4ccccc4)n23)c1	0	0	0	0	0	0
Cc1cccc(N(CC(=O)Nc2ccccc2F)S(C)(=O)=O)c1	0	23.1µM	0	0	0	0
CCN(CC)C(=S)SC1=CCS(=O)(=O)C1	0	0	0	0	0	0
CCc1nc2ccc(C(=O)N3CCN(S(=O)(=O)CC)CC3)cn2c1N(C)CCC(C)C	0	0	3.16µM	0	0	0
CCOc1ccc(NC(=O)CSc2nnc3scc(-c4ccccc4)n23)cc1	0	0	0	0	0	0
COC(=O)N/N=C/c1cc(C)n(-c2cccc3ccccc23)c1C	0	21µM	0	?	?	0
CC(C)c1ccc2c(c1)CC[C@H]1[C@](C)(CN)CCC[C@]21C	?	?	0	?	?	0
O=C(c1cc(-c2ccc(Cl)cc2)on1)N1CCCC1	?	0	0	0	0	?
CSc1nc(-c2ccccc2)c(-c2ccccc2)[nH]1	0	12µM	0	0	?	0
